Assay in all cases: yeast three-hybrid, YBZ-1, SC-Leu-His + 0.5 mM 3-AT, 4 days
What all share (conditions): tags: N-Gal4 AD-HA kept; label: inside an RPR1-promoter hybrid RNA with tandem MS2 sites; ssRNA

The target in one test is PUM1 PUF domain R1-KER (Homo sapiens, UniProt Q14671 828-1176, S863K;R864E;Q867R). A digest of the protocol:
(§1)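 The interaction score is the logarithmic change in variant frequency from input to selection. It uses log2, with a pseudocount of 1 for absent variants, and frequencies came from PCR-amplified, Illumina-sequenced repeat regions. The libraries were Pumilio-1 PUF domains randomized at the three base-contacting residues per repeat, co-expressed with matching RNA elements in strain YBZ-1 (LexA–MS2 coat fusion, HIS3 reporter). Plating lasted four days on SC-Leu (input) or SC-Leu-His + 0.5 mM 3-AT (selection).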

In a further test the target is PUM1 PUF domain R7-RRY (Homo sapiens, UniProt Q14671 828-1176, S1079R;N1080R;E1083Y). A digest of the protocol:
as §1

In the next test the target is T1, PUM1 PUF domain R6-IFL (Homo sapiens, UniProt Q14671 828-1176, N1043I;Y1044F;Q1047L).
T1 sequence: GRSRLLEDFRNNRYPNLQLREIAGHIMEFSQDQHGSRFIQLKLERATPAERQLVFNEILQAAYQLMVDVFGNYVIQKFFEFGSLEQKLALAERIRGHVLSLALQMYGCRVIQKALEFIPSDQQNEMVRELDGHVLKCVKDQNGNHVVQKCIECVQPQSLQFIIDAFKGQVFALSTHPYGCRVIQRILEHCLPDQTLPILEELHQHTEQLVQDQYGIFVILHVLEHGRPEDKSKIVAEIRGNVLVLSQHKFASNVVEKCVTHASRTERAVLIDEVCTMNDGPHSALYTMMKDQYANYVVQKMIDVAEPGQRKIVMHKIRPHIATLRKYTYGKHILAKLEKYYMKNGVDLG
A digest of the protocol: as §1

The target in a further test is PUM1 PUF domain R7-IMR (Homo sapiens, UniProt Q14671 828-1176, S1079I;N1080M;E1083R). A digest of the protocol:
as §1

The next test concerns the target PUM1 PUF domain R4-PWT (Homo sapiens, UniProt Q14671 828-1176, N971P;H972W;Q975T). A digest of the protocol: as §1
The next test has as its target PUM1 PUF domain R3-TFL (Homo sapiens, UniProt Q14671 828-1176, C935T;R936F;Q939L). A digest of the protocol: as §1
The target of another test is PUM1 PUF domain R3-PWV (Homo sapiens, UniProt Q14671 828-1176, C935P;R936W;Q939V). A digest of the protocol:
as §1

In a further test the target is PUM1 PUF domain R3-SNP (Homo sapiens, UniProt Q14671 828-1176, C935S;R936N;Q939P). A digest of the protocol: as §1
In another test the target is PUM1 PUF domain R5-SRI (Homo sapiens, UniProt Q14671 828-1176, C1007S;Q1011I). A digest of the protocol: as §1
A further test deals with T2, PUM1 PUF domain R6-SFA (Homo sapiens, UniProt Q14671 828-1176, N1043S;Y1044F;Q1047A).
T2 sequence: T1 sequence with I216S, L220A
A digest of the protocol: as §1

Changes are numbered by the printed parent chain.

Consider “GGCUAGAACUAGUGGAUCCCCCGGCGCCCGGCGGCUCGAGCCCGGGUAAGUGUAAAUUGUCUGCAUGCCGCCGGGCGCCAUGCCUGCAGGUCGACUCUAGAAAACAUG”, for which the binding signal with PUM1 PUF domain R1-KER is 3.72 log2 enrichment (interaction score).

With “GGCUAGAACUAGUGGAUCCCCCGGCGCCCGGCGGCUCGAGCCCGGGUAAGUCUAAAUAGUCUGCAUGCCGCCGGGCGCCAUGCCUGCAGGUCGACUCUAGAAAACAUG”, in the test with PUM1 PUF domain R7-RRY, the binding signal is 3.51 log2 enrichment (interaction score).

In the case of “GGCUAGAACUAGUGGAUCCCCCGGCGCCCGGCGGCUCGAGCCCGGGUAAGUGAAAAUAGUCUGCAUGCCGCCGGGCGCCAUGCCUGCAGGUCGACUCUAGAAAACAUG”, in the test with PUM1 PUF domain R6-IFL, the binding signal is 7.28 log2 enrichment (interaction score).

In the case of “GGCUAGAACUAGUGGAUCCCCCGGCGCCCGGCGGCUCGAGCCCGGGUAAGUUUAAAUAGUCUGCAUGCCGCCGGGCGCCAUGCCUGCAGGUCGACUCUAGAAAACAUG”, the binding signal is 2.21 log2 enrichment (interaction score) with PUM1 PUF domain R7-IMR and 3.87 log2 enrichment (interaction score) with PUM1 PUF domain R7-RRY.

For “GGCUAGAACUAGUGGAUCCCCCGGCGCCCGGCGGCUCGAGCCCGGGUAAGUGUACAUAGUCUGCAUGCCGCCGGGCGCCAUGCCUGCAGGUCGACUCUAGAAAACAUG”, in the test with PUM1 PUF domain R4-PWT, the binding signal is 5.24 log2 enrichment (interaction score).

For the sequence “GGCUAGAACUAGUGGAUCCCCCGGCGCCCGGCGGCUCGAGCCCGGGUAAGUGUAAAUAGUCUGCAUGCCGCCGGGCGCCAUGCCUGCAGGUCGACUCUAGAAAACAUG”, the binding signal in the test with PUM1 PUF domain R3-TFL was 2.81 log2 enrichment (interaction score); in the test with PUM1 PUF domain R3-PWV, 3.63 log2 enrichment (interaction score); with PUM1 PUF domain R3-SNP it was 2.72 log2 enrichment (interaction score); in the test with PUM1 PUF domain R5-SRI it was 2.73 log2 enrichment (interaction score); in the test with PUM1 PUF domain R6-SFA, 3.38 log2 enrichment (interaction score).

The record behind these values is article PMC8384837, “Expanding the binding specificity for RNA recognition by a PUF domain”.
